Measurements published in ChEMBL document CHEMBL4513216, “Probing the Open Global Health Chemical Diversity Library for Multistage-Active Starting Points for Next-Generation Antimalarials” (ACS Infect Dis, 2020).
The whole screen tested about 69,000 compounds, of which about 8,600 (12%) showed an effect of 50% or more. For the sample, strong results were picked, then their nearest neighbours and some compounds at random.

tested on: Plasmodium berghei; assay: Screen against P. berghei liver stage (PbLuc), transformed with Luciferase, at 10uM; type: functional, HepG2; conditions: tested at 10 uM

SMILES	INHIBITION [%]
OCc1cc2ccccc2nc1NCC1CC1	59.1
CN1CCN(C(=O)c2ccc(Cn3cc(Br)cn3)cc2)CC1	30.7
O=C(NCC1CC1)C1CSCN1S(=O)(=O)c1ccccc1 (centres undefined)	-35.9
Cc1cc(C)n(CC2CN(Cc3ccccn3)CCO2)n1 (centres undefined)	12.415
Cn1cc(-c2nc(C3CCN(S(C)(=O)=O)CC3)cc3c2ncn3C)cn1	15.7
O=C(CCC1CCCO1)NCCc1ccccn1 (centres undefined)	18.3
CN1CCC(c2nnc3ccc(C(=O)N4CCCCC4)cn23)C1 (centres undefined)	82.8
CCC(=O)N1CCC2(CC1)CN(CCO)Cc1ccccc12	-16.2
Cc1nn(C)c(N(C)C)c1CNCc1ccc(Cn2cncn2)cc1	-56.7
O=C(c1ccco1)N(CC(F)(F)F)C1CCOCC1	61.3
CCc1cc(C(=O)N2CCC(O)(Cn3ccc4ccncc43)CC2)no1	-0.902
COC1CCN(c2ccc(F)cc2CN(C)C(=O)c2cc[nH]n2)CC1	-74.8
c1cncc(CN2CCN3C[C@H](Oc4cncnc4)C[C@H]3C2)c1	27.6
COCCOc1ncccc1C(=O)N1CCCC1Cn1cc(C)cn1 (centres undefined)	15.5
CC(C)NC(=O)[C@H]1C[C@@H]2[C@@H](C1)OCCN2CC1CC1	48.2
CCC1CCC(NCCN2CCOCC2)CC1 (centres undefined)	49.4
COc1c(Br)c(C(=O)NC2CCCCC2)nn1C	-37.1
O=C(NCC1(CO)CC1)c1nnn(-c2ccc(F)cc2)c1C1CC1	78.2
COc1ncccc1CN1CCn2c(C(=O)N3CCCC3)cnc2C1	7.24
COc1ccccc1OCc1cc(C(=O)N2CC(O)C2)n[nH]1	-34.5
CN(Cc1cccc(O)c1)C(=O)Nc1cccnc1N1CCCC1	33.3
CN1CCC(N(C)C(=O)CCc2ccc(F)c(F)c2)C1=O (centres undefined)	17.9

SMILES	INHIBITION [%]
O=C(NC1CCCC1)C1Cc2nc(-c3ccsc3)sc2N1CC1CC1 (centres undefined)	-2.35
CC(C)NC(=O)c1ccc2nnc(C3CCN(C(=O)NC(C)C)C3)n2c1 (centres undefined)	8.85
COCCn1cnc2ccc(NC(=O)c3ccc(OC)cc3)cc2c1=O	-13.6
O=C(c1cc(Cl)c(Br)[nH]1)N1CCN(Cc2ccco2)CC1	63.8
CN1CCCC1c1cccc(Cc2ccccc2F)n1 (centres undefined)	76.2
COCC(=O)N1Cc2nccn2CC(Cn2ncccc2=O)C1 (centres undefined)	19.4
COc1ccccc1CC(=O)NS(=O)(=O)c1ccc(NC(C)=O)cc1	-14
c1csc(C(CNCc2cccc3c2OCO3)N2CCOCC2)c1 (centres undefined)	61.9
Cc1nc(CN2CCO[C@@H]3CN(Cc4ccccn4)CC[C@@H]3C2)cs1	42.3
Fc1cnc(N2CCCC3(CCN(Cc4ccsc4)C3)C2)nc1 (centres undefined)	43.8
C[C@H](NC(=O)C1CC1)c1nc2cc(-c3ccc(F)cc3)ncn2n1	49.6
Cc1nccc(C2CCCN(S(=O)(=O)N3CCOCC3)C2)n1 (centres undefined)	24.075
Cc1nc(-c2cccnc2)ncc1C(=O)N1CCC(c2ncc[nH]2)CC1	21.6
CSCC[C@H]1CN2CCC[C@H]2CN1Cc1cn(C)nc1C	5.11
Cc1ccnc(C2CCN(C(=O)c3cnn(C)c3)C2)n1 (centres undefined)	48.4
CN(Cc1ccc(F)cc1)C(=O)CN1CCCC(Cn2cncn2)C1 (centres undefined)	11.6
CC1CCC(NC(=O)CNC2(c3ccc(F)cc3)CCOCC2)CC1 (centres undefined)	12.8
CC1(C)CC(n2cc3nc(N4CCCC4)[nH]cc-3c2=O)CC(C)(C)N1	64.8
CN(C)C(=O)N1CCC(C(=O)N2CCOC(CC3CCCCC3)C2)CC1 (centres undefined)	22.2
O=C(CCc1nc(-c2cccnc2)no1)NCC1CCN(C2CC2)C1 (centres undefined)	11
Cc1c(CC(=O)N2CCSCC2)nnn1-c1cccc(Cl)c1	3.46
CC(=O)N1CCN(CCNS(=O)(=O)c2ccc(C)c(F)c2)CC1	-3.95

SMILES	INHIBITION [%]
O=C(NCCN1CCC(c2cccs2)CC1)Nc1cccs1	9.54
COCC(=O)N1CCC2(CC1)CCN(Cc1ccccn1)C2=O	42.1
O=C(c1ccc(F)cc1)N1CC[C@H]2[C@H]1CCN2CC1CCOCC1	64.9
CSCc1cccc(S(=O)(=O)NCc2cnn(C)c2C)c1	78.3
CN1CC(c2ccccc2)CC12CCN(C(=O)c1cccnc1)CC2 (centres undefined)	51.2
CC(C)NC1CCN(CCc2ccc3c(c2)CCO3)CC1	35.1
COCCOCC(=O)N1C[C@@H]2CC[C@H](Oc3ccccc3F)[C@@H]2C1	15.9
c1ccc(Cc2nnc(CN3CCn4c(nnc4C4CC4)C3)o2)cc1	21.5
O=C(Cc1c(F)cccc1Cl)NC1CCCCNC1=O (centres undefined)	-1.85
CN(C)[C@H]1CCN(c2nc(C(C)(C)C)nc3c2cnn3C)C1	9.35
O=C(NCC(=O)N1CCc2ccccc2C1)c1ccoc1	26.3
CCN(Cc1ccccc1)C(=O)CN1CCCC(Cn2cncn2)C1 (centres undefined)	63.9
N#Cc1nccnc1N1CCC(Cc2ccccc2)C1 (centres undefined)	0.672
O=C(c1ccnnc1)N1CC[C@]2(C[C@H](Oc3ncccc3F)CO2)C1	-29.3
O=S1(=O)COCCN1Cc1ccc(F)c(F)c1	29.9
O=C(c1ccc[nH]1)N1CCCC1c1nc(-c2ccccc2)n[nH]1 (centres undefined)	-1.76
Cc1nn(C)c(C)c1C(=O)N1CCN(c2ccncc2Cl)CC1	43.9
CNC(=O)c1ccc(S(=O)(=O)NCc2cccnc2N(C)C)cc1	29.7
NC(=O)CSc1ccccc1NC(=O)C1CCCCC1	21.1
O=C(NCc1cccnc1N1CCCC(O)C1)c1ccsc1 (centres undefined)	74.3
Cc1ccc(C)c(NCc2nc3n(n2)CCCCC3)c1	17.6
CNc1cc(C)nc(C2COCCN2CCc2ccc(F)cc2)n1 (centres undefined)	19.6

SMILES	INHIBITION [%]
Cc1nn(CC(=O)N(C)Cc2nncn2C(C)C)c(=O)c2ccccc12	-7.27
CC(=O)NCC(=O)N1CCOC(c2cccc(N)n2)C1 (centres undefined)	-24.4
CCC(Nc1nc(C)nc2onc(C)c12)c1cccs1 (centres undefined)	79.9
c1ccc(OCc2nnc3n2CCN(CC2CC2)C3)nc1	39.3
CC(=O)OC1CN(c2nc3c(C)cccc3s2)C1	-45.6
CCNc1cc2c(nn1)CCN(C(=O)C1Cc3ccccc3O1)C2 (centres undefined)	18.6
Cc1nc(CN(C)C2CCCN(c3cccnn3)C2)no1 (centres undefined)	-31.9
O=C(c1ccc(N2CCOCC2)nc1)N1CCCC(n2cccn2)C1 (centres undefined)	31.3
COCC(O)CN1CCC(=O)N(Cc2ccco2)Cc2ccccc21 (centres undefined)	24.5
O[C@H]1CCN(Cc2ccoc2)[C@H]1Cc1cccnc1	41.4
NC(=O)C1CCN(CCc2ccc(NCc3cccnc3)cc2)CC1	25.3
Cc1ccc(NC2CCN(C(=O)CCc3cscn3)CC2)nn1	7.12
CCN(CC)c1ccc(NS(=O)(=O)c2cccnc2)cn1	77.5
CCn1cnnc1CNC(=O)N1CCN(Cc2ccsc2)CC1	-63.3
COc1ccccc1N1CCN(C(=O)CCn2ccnc2C)CC1(C)C	6.31
Cc1cc(C(=O)N2CCOC(c3nc(C)n[nH]3)C2)[nH]n1 (centres undefined)	28.5
CC(C)Cc1cc(NC(=O)c2ccc(=O)[nH]n2)n(C)n1	40.3
CC(C)=CCCC1(C)CCC(=O)N(CCc2nc(N)cc(O)n2)C1 (centres undefined)	21.5
COc1ncccc1NC(=O)C1CCOCC1	43.3
O=C(CN1CCC(C(=O)c2cc(F)ccc2F)CC1)NC1CC1	56.5
CC(SCC(=O)N(C)CC(=O)NC1CC1)c1ccc(F)c(F)c1 (centres undefined)	-18.9
COc1ncc(-c2ccc(NC(C)=O)cc2)c(OC)n1	14

SMILES	INHIBITION [%]
Cc1ccc(-c2cc(C(=O)N(C)Cc3noc4c3CCCC4)[nH]n2)o1	34.5
CCN1CCC(CC(=O)N2CCn3cccc3C2c2cccnc2)CC1 (centres undefined)	18.9
Cc1csc(CN2CC[C@H]3C[C@H](c4nnc(C)[nH]4)O[C@@H]3C2)n1	23.5
CCCc1noc(CCC(=O)N2CCCCC2Cn2cc(C)cn2)n1 (centres undefined)	28.3
CNC(=O)[C@@H]1C[C@@H](N)CN1C(=O)CCSCc1ccccc1	-15.1
Cc1nccc([C@@H]2C[C@@H]3CCN(Cc4c(C)noc4C)C[C@H]3O2)n1	67.2
Cc1c(Cn2ccnc2-c2cc(CN(C)C)cs2)cnn1C	23.5
O=C(c1ccccc1F)N(CCCO)S(=O)(=O)c1cccs1	37.7
Cc1ccnc(N2CCCC(c3nncn3C3CC3)C2)n1 (centres undefined)	46.6
COc1cccc(CN(C)c2ncc(C(N)=O)cc2Cl)c1	26.9
CC1(C)Cc2nc(C(C)(C)C)ncc2C(NC(=O)Cc2nnn[nH]2)C1 (centres undefined)	-0.71
Cc1ccc(C)c(NC(=O)N(C)Cc2cnn(C)c2)c1	39.8
Cc1cc(CN2CCN(C(=O)NCc3csc(C)n3)CC2)no1	26.4
O=C(CN1CC(n2cccn2)C1)NCCCc1ccccc1	54.4
COc1ccccc1CNc1ccc2nncn2n1	-33.8
COc1ccc(S(=O)(=O)NCCCc2nnc3nc(C)cc(C)n23)cc1	74.6
CN(Cc1cccnc1)[C@@H]1CN(C(=O)CC2CC2)[C@@H]2CCCO[C@H]12	-31
CN(C)c1ncc2c(n1)C1(CCN(CC3CC3)C1)COC2 (centres undefined)	46.8
Cc1cc(CNC2CCCN(Cc3noc(C4CC4)n3)C2)on1 (centres undefined)	46.2
O=C1Nc2ccccc2CC12CCCN2Cc1ccc(F)cc1 (centres undefined)	-38.7
Cc1ccc(OC2(C(=O)NC(C)Cc3ccncc3)CCNCC2)cc1 (centres undefined)	26.7
